# Measured values: PubChem BioAssay (EPA / NIEHS)
# Inconclusive results are not listed. The source made the active and inactive calls. The calls were made as follows: active = hit-call score of the fitted dose curve at least 0.9, where 1 is the maximum; inconclusive = response in the unintended direction; inactive = score below 0.9.
# Biological target: human Androgen Receptor (AR), AR (gene 367) (UniProt P10275)
# Experiment: NVS_NR_hAR: NovaScreen (NVS) Nuclear Receptor Binding Assay for human Androgen Receptor (AR) (AID 2283332)
# Procedure, shortened: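 Radioligand competitive binding, scintillation read-out, in cell-free extract from LnCAP, measured 20 h after dosing. Screened first in duplicate at 25 uM, then concentration series for actives; activity fitted against DMSO.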
# human Androgen Receptor (AR), AR (gene 367), sequence (P10275 whole entry, looked up): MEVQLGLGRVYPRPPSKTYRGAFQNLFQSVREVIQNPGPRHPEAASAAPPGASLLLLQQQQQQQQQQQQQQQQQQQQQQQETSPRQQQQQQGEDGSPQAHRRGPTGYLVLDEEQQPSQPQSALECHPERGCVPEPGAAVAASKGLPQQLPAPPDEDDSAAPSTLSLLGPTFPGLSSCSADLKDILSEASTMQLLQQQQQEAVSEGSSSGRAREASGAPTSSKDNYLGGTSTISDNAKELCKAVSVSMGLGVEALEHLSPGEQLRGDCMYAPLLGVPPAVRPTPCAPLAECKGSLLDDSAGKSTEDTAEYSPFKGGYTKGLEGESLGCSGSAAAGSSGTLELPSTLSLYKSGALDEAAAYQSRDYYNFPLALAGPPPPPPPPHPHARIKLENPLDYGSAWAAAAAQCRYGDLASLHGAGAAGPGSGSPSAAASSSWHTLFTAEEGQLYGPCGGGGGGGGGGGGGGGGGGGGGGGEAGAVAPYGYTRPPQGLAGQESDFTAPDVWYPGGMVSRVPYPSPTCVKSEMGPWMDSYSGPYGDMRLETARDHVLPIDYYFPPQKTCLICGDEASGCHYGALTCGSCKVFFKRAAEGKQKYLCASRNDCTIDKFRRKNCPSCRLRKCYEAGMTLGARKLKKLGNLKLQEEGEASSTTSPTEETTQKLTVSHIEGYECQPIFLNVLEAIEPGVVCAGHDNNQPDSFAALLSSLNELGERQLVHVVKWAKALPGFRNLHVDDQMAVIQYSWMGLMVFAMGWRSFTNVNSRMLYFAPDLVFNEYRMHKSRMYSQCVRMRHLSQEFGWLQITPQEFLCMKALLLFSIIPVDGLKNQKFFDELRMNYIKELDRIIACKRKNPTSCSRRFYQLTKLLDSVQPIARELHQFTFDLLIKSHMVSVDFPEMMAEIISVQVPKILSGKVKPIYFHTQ
SMILES,outcome,AC50
CN(Cc1cnc2nc(N)nc(N)c2n1)c1ccc(C(=O)N[C@@H](CCC(=O)O)C(=O)O)cc1,inactive,
CC(C)[C@@H]1CC[C@@H](C)C[C@H]1O,,13.1 µM (active)
CC(C)(c1ccc(Oc2ccc(N)cc2)cc1)c1ccc(Oc2ccc(N)cc2)cc1,,9 µM (active)

# Biological target: rat Peripheral-type Benzodiazepine Receptor (PBR), Tspo (gene 24230) (UniProt P16257)
# Experiment: NVS_MP_rPBR: NovaScreen (NVS) Membrane Protein Assay for rat Peripheral-type Benzodiazepine Receptor (PBR) (AID 2283335)
# Procedure, shortened: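 Radioligand displacement, rat kidney membrane prep, 1 h exposure, filter-based scintillation read; DMSO baseline, loss-of-signal scored. Primary screen at 25 uM in duplicate, actives followed up in concentration series.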
# rat Peripheral-type Benzodiazepine Receptor (PBR), Tspo (gene 24230), sequence (P16257 whole entry, looked up): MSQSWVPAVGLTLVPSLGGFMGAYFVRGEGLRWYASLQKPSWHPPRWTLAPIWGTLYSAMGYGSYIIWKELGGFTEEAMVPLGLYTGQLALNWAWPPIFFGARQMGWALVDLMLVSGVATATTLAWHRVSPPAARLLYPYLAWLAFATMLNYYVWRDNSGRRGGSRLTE
SMILES,AC50,outcome
O=C(NCc1ncc(C(F)(F)F)cc1Cl)c1c(Cl)cccc1Cl,0.005 µM (active),
c1cnc2c(c1)ccc1cccnc12,,inactive
CCCCc1oc2ccccc2c1C(=O)c1cc(I)c(OCCN(CC)CC)c(I)c1,10.9 µM (active),
CCCCCCCCCCCCCCCCCC[N+](C)(C)Cc1ccccc1,12.5 µM (active),
CCCCCCCCCCCC,5.18 µM (active),
CCCCCc1ccc(O)cc1,,inactive
CCCCCCCC(OC)OC,,inactive
CN(C)c1ccc(C(=C2C=CC(=[N+](C)C)C=C2)c2ccccc2)cc1,8.3 µM (active),
CC(C)c1c(C(=O)Nc2ccccc2)c(-c2ccccc2)c(-c2ccc(F)cc2)n1CC[C@@H](O)C[C@@H](O)CC(=O)O,0.729 µM (active),
C/C=C/C(=O)C1=C(C)CCCC1(C)C,16.8 µM (active),
COc1cc(OC)nc(NC(=O)NS(=O)(=O)Nc2ccccc2C(=O)N(C)C)n1,,inactive

# Tested on: not listed separately
# Experiment: NVS_IC_rCaBTZCHL: NovaScreen (NVS) Ion Channel Assay for Calcium Channel, Type L, Benzothiazepine Site (CaBTZCHL) (AID 2283337)
# Procedure, shortened: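 Radioligand binding to the benzothiazepine site of L-type Ca channels in rat cortical membranes (cell-free), 1.5 h after dosing; filter-based scintillation counting. Loss of signal relative to DMSO baseline; primary single-concentration screen at 25 uM, actives then run in concentration series.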
SMILES,AC50,outcome
N=C(N)c1ccc(OCCCCCOc2ccc(C(=N)N)cc2)cc1,2.33 µM (active),
CCCCc1oc2ccccc2c1C(=O)c1cc(I)c(OCCN(CC)CC)c(I)c1,1.81 µM (active),
CN(C)CCOC(c1ccccc1)c1ccccc1,5.8 µM (active),
CCCCCCCCCCCCCCCCCC[N+](C)(C)Cc1ccccc1,,inactive
O=C(CCCN1CCC(O)(c2ccc(Cl)cc2)CC1)c1ccc(F)cc1,2.55 µM (active),
C=CC(C)(CCC=C(C)C)OC(C)=O (stereo not drawn),,inactive
NC(=NCCCCCCN=C(N)/N=C(\N)Nc1ccc(Cl)cc1)/N=C(\N)Nc1ccc(Cl)cc1,8.58 µM (active),

# Biological target: rat Glutamate, MK-801 Agonist Site (GluNMDA_MK801), Grin1 (gene 24408) (UniProt P35439)
# Experiment: NVS_LGIC_rGluNMDA_MK801_Agonist: NovaScreen (NVS) Ligand-Gated Ion Channel Assay for rat Glutamate, MK-801 Agonist Site (GluNMDA_MK801) (AID 2283340)
# Procedure, shortened: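 Radioligand binding at MK-801 site in rat forebrain membranes, 1.5 h incubation, filter-based scintillation counting. Initially 25 uM in duplicate; actives then run in concentration-response up to 50 uM, fitted for gain of signal versus DMSO.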
SMILES,AC50,outcome
N=C(N)c1ccc(OCCCCCOc2ccc(C(=N)N)cc2)cc1,35.8 µM (active),
CN(C)CCOC(c1ccccc1)c1ccccc1,,inactive
O=C(CCCN1CCC(O)(c2ccc(Cl)cc2)CC1)c1ccc(F)cc1,,inactive

# Tested on: guinea pig Histamine Receptor (H2), gene 100729734
# Experiment: NVS_GPCR_gH2: NovaScreen (NVS) G Protein-Coupled Receptor Assay for guinea pig Histamine Receptor (H2) (AID 2283342)
# Procedure, shortened: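 Radioligand displacement on guinea pig striatal membranes, 1 h after dosing, filter-based scintillation counting; loss of signal versus DMSO. Single-point screen at 25 uM in duplicate, then concentration-response up to 50 uM.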
row,SMILES,AC50
1,N=C(N)c1ccc(OCCCCCOc2ccc(C(=N)N)cc2)cc1,6.98 µM (active)
2,CCCCc1oc2ccccc2c1C(=O)c1cc(I)c(OCCN(CC)CC)c(I)c1,9.85 µM (active)
3,CN(C)CCOC(c1ccccc1)c1ccccc1,4.71 µM (active)
4,O=C(CCCN1CCC(O)(c2ccc(Cl)cc2)CC1)c1ccc(F)cc1,1.65 µM (active)

# Biological target: bovine Estrogen Receptor (ER), ESR1 (gene 407238) (UniProt P49884)
# Experiment: NVS_NR_bER: NovaScreen (NVS) Nuclear Receptor Binding Assay for bovine Estrogen Receptor (ER) (AID 2283345);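 also: actives lower the bound radioligand count which means they displace the ER ligand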
# Procedure, shortened: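 Displacement of a radioligand from estrogen receptor in bovine uterine membrane preparations; scintillation signal taken at 18 hours, DMSO as baseline. Single-concentration duplicates (25 uM) preceded concentration-response follow-up of actives.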
# bovine Estrogen Receptor (ER), ESR1 (gene 407238), sequence (P49884 whole entry, looked up): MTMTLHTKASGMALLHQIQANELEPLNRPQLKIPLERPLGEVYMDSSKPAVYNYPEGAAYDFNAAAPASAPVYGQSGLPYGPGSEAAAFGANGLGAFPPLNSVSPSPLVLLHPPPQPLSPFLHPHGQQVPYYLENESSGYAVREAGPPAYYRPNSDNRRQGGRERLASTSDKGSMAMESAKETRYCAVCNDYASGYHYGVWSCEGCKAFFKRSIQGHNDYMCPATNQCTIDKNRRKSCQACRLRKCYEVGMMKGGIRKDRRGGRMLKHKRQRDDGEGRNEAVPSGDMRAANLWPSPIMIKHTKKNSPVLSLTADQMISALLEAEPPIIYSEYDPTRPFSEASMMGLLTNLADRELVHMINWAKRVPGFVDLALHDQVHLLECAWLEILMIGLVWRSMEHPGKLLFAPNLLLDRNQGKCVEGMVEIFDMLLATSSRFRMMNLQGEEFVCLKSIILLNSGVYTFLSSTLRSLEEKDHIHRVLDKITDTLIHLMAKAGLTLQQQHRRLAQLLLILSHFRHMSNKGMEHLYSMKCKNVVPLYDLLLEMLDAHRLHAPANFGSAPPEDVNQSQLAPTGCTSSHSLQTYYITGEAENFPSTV
SMILES,outcome,AC50
CC1=CC(=O)c2ccccc2C1=O,inactive,
N=C(N)c1ccc(OCCCCCOc2ccc(C(=N)N)cc2)cc1,inactive,
CCCCCC(C)OC(=O)COc1ccc(Cl)c2cccnc12 (stereo not drawn),inactive,
C=CC(C)(CCC=C(C)C)OC(C)=O (stereo not drawn),,17.1 µM (active)
NC(=NCCCCCCN=C(N)/N=C(\N)Nc1ccc(Cl)cc1)/N=C(\N)Nc1ccc(Cl)cc1,inactive,
